Screening data deposited in PubChem by several laboratories.
An excerpt weighted towards active compounds, which were near 2.2% of everything screened.
iPSC survival up – hiPSC single-cell survival enhancement; ATPlite luminescence; 100% = ROCK inhibitor wells, 0% = DMSO; survival enhancement, % at 20 µM; 360,000 tested, 0.044% active; in the data active means survival enhancement above about 18%;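 further: cells exposed to compounds for 16 hours before the ATP read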
ABCB6 inh MLPCN – blocks the human ABCB6 transporter | AID 602162 | Q9NP58 | fluorescence ratio to DMSO, % at 10 µM | K562-ABCB6 porphyrin accumulation, flow cytometry, 1 h; active compounds read low | 360,000 tested, 0.19% active;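 active means fluorescence ratio to DMSO below 75%, the collection mean minus 3 SD; inconclusive means too few cells collected in the well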;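 further: signal is porphyrin accumulated inside mitochondria; lower ratio means ABCB6 inhibition with less porphyrin fluorescence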
Target sequence (Q9NP58 whole entry, looked up): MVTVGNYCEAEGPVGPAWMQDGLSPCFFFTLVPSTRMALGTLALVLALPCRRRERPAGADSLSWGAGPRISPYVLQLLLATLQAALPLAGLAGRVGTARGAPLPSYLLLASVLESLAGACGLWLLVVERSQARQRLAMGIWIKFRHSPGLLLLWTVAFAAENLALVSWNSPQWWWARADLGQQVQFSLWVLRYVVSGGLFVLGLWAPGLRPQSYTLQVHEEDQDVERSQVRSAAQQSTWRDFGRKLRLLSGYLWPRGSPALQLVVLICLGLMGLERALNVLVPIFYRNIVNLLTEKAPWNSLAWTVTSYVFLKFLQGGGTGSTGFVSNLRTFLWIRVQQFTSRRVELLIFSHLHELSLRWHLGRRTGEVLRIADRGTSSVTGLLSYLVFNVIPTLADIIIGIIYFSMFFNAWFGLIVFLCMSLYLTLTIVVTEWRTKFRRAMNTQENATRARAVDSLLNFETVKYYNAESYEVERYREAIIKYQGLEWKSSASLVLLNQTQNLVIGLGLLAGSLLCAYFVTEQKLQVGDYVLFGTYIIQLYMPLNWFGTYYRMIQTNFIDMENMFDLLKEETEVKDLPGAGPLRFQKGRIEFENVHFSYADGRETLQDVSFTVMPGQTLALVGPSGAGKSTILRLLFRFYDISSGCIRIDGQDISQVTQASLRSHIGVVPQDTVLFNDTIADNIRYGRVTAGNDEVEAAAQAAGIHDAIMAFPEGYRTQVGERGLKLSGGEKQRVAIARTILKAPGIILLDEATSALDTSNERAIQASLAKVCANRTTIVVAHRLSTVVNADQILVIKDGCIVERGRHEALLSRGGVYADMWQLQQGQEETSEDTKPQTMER
Myeloid diff MLP – myeloid differentiation induction | ER-HoxA9 myeloid progenitors, lysozyme-GFP differentiation, flow cytometry | calls only at 10 µM | 360,000 tested, 1% active | AID 624256;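 active means normalized GFP-positive differentiation at or above the plate's own cutoff, the solvent-only control mean plus 3 SD; inconclusive means no clear call, values can overlap the other calls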;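 further: cells exposed to compound for four days before flow analysis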
Cardio protect – modulators protecting cardiomyocytes from myocardial damage; H9c2 cardiomyocytes, H2O2 injury protection, ATPLite, 2 h; protection from H2O2 cell death, % at 20 µM; 360,000 tested, 0.63% active; AID 588492;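 active means compounds giving at least 50% protection of heart cells from peroxide-induced death in the single-dose screen, raw or plate-pattern-corrected value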
MIN6 prolif – MIN6 beta-cell proliferation induction; 330,000 tested, 0.29% active; AID 2380; proliferation, % at 10 µM; MIN6 cells proliferation, ATPlite luminescence, 48 h; cells starved in 0.2% serum; 100% = growth in 10% serum;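 active means compounds whose signal lies at least 3.5 SD above the mean of all wells on their plate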
Large screens that a line does not name were inactive; ! = a repeat was not active.

CC(C)(C)n1ncc2c(=O)n(Cc3ccc(Cl)c(Cl)c3)cnc21	Myeloid diff MLP active
CC(C)CC(NC(N)=O)C(=O)NCc1ccccc1Cl (centres undefined)	Myeloid diff MLP active
COc1ccc(OC)c(/C=N/NC(=O)c2cc3c(OC)c(OC)ccc3[nH]2)c1	Cardio protect 90.1
COC(=O)c1ccc(NC(=O)CCn2c(=O)oc3ccccc32)cc1	none
O=C(CCc1nc2ccccc2c(=O)[nH]1)OCC(=O)N1CCN(S(=O)(=O)c2ccccc2)CC1	none
O=C(Nc1cc(Cl)ccc1-n1cncn1)c1ccc([N+](=O)[O-])s1	Myeloid diff MLP active
O=C(COc1cccc2c1CCNC2=O)Nc1ccc(F)cc1	Cardio protect 51
COc1ccccc1-n1c(SCC(=O)NCc2ccc3c(c2)OCO3)nc2cc([N+](=O)[O-])ccc21	Cardio protect 107.0
COc1ccc(-c2cc3nc(-c4ccccc4)cc(N4CCN(C(=O)c5ccccc5)CC4)n3n2)cc1	none (no result: MIN6 prolif)
COc1ccc(S(=O)(=O)N(C)C[C@H]2Oc3ccc(NS(=O)(=O)c4cccs4)cc3C(=O)N([C@H](C)CO)C[C@@H]2C)cc1	Myeloid diff MLP active (no result: MIN6 prolif)
CSc1nsc(/C=C/Nc2ccc(O)cc2C)c1C#N	Myeloid diff MLP active
Cc1cccc(NC(=O)c2cc(-c3ccco3)nc3ccccc23)n1	Cardio protect 61
C#CC[N+](C)(C)CC#Cc1ccccc1	Myeloid diff MLP active
COC(=O)c1cc(-c2cccc([N+](=O)[O-])c2)c2c(=O)n(C)c(=O)n(C)c2n1	none
COc1cc2cc(Oc3ccc4ccc(=O)oc4c3)c(=O)oc2cc1OC(=O)/C=C/c1ccccc1	none
COc1ccc(OC)c(NC(=O)C(CC(C)C)NC(=O)C2CCCCC2)c1 (centres undefined)	iPSC survival up 24
Cc1[nH]c2c(Cl)cccc2c(=O)c1CN1CCCC1	none
CSc1nsc(SC)c1-c1ccc(Cl)cc1	none (no result: MIN6 prolif)
Cc1noc(/C=C/c2ccccn2)c1[N+](=O)[O-]	Myeloid diff MLP active
CCn1c(SCC(=O)NCC2CCCO2)nc2c(c1=O)SC(C)C2 (centres undefined)	none
Cc1ccc(C(=O)c2ccc(C)cc2)cc1	none
COc1ccc(S(=O)(=O)N2Cc3ccccc3CC2C(=O)Nc2ccc(O)cc2)cc1OC (centres undefined)	Cardio protect 58
CCOc1ccccc1-n1c(SCC(N)=O)nnc1-c1cccnc1	none
COc1cc(N=Nc2cccc(S(N)(=O)=O)c2)c2ccccc2c1N	Myeloid diff MLP active (no result: MIN6 prolif)
Cc1nnc(SCc2nc3sc(C(=O)O)c(C)c3c(=O)[nH]2)s1	none
COc1ccc(NC(=O)N(C)C[C@@H]2OCc3ccccc3-c3c(n(C)c4ccccc34)C(=O)N([C@H](C)CO)C[C@H]2C)c(OC)c1	none (no result: MIN6 prolif)
COc1cc(C(=O)Nc2ccc(NC(=O)c3ccco3)nc2)cc(OC)c1OC	Cardio protect 52
O=C(CN1CCOCC1)N/N=C/c1c(O)ccc2ccccc12	Cardio protect 69.1
CCCc1[nH]nc2c1C(c1ccc(O)cc1OCC)C(C#N)=C(N)O2 (centres undefined)	none
Fc1ccc(-c2cn3cc(C(F)(F)F)cc(Cl)c3n2)cc1	none
O=C(CCN=C1NS(=O)(=O)c2ccccc21)OCc1ccccc1	none
O=C(/C=C/Nc1ccc(F)cc1F)c1cccs1	none
Cc1c(C)c2ccc(OS(C)(=O)=O)c(C)c2oc1=O	ABCB6 inh MLPCN 69
COc1cc(OC)c(-c2nn3c(-c4ccco4)nnc3s2)cc1OC	Cardio protect 74 (no result: MIN6 prolif)
Fc1ccc(NCc2cn3ccccc3n2)cc1	Myeloid diff MLP active
Cc1cc(=O)c2c(O)c(O)ccc2o1	Cardio protect 50
CCCN1C(=O)/C(=C/c2ccc(N3CCOCC3)cc2)NC1=S	none
CCOC(=O)C1=C(C)NC(C)=C(C(=O)OCC)C1C(=O)OCC(N)=O	none
O=C1Nc2ccc(Br)cc2C12NNc1ccccc1O2 (centres undefined)	Myeloid diff MLP active
Cc1ccc(O)c(N=Cc2sc3ccccc3c2Cl)c1	none
CCOC(=O)C1=C(C)NC(C)=C(C(=O)OCC)C1C(=O)OCC(=O)NC(C)C	Cardio protect 57!
CC(=O)c1cccc(NC(=O)c2cccc3c(-c4cccc(C(N)=O)c4)coc23)c1	none (no result: MIN6 prolif)
COc1ccccc1-n1cnnc1SCC(=O)Nc1cc(C(C)(C)C)nn1-c1ccccc1	none
Cc1c(C)c2ccc(OCc3ccc(C(=O)O)o3)c(C)c2oc1=O	none
COC(=O)/C=C/c1ccccc1CN1[C@@H](CC(=O)OC)c2ccccc2S1(=O)=O	none
O=C(Nc1ccccc1NC(=O)NC1CCCCC1)NC1CCCCC1	none
COc1cccc(C2CC(c3ccccc3)Nc3nc(N)nn32)c1 (centres undefined)	none
Cc1cc([N+](=O)[O-])ccc1-c1ccc(C2Nc3ccccc3C(=O)N2O)o1 (centres undefined)	Cardio protect 63.0
COc1ccc(C(C(=O)NCC2CCCO2)N(Cc2ccccc2)C(=O)c2snc(C(N)=O)c2N)cc1OC (centres undefined)	none
Cc1cccn2c(=O)c3cc(C#N)c(=NC(=O)c4ccncc4)n(CCCOC(C)C)c3nc12	none
C/C(=N\Nc1ccc2nncn2n1)c1ccco1	none
O=C(CSc1ncnc2ccccc12)NCc1ccc2c(c1)OCO2	MIN6 prolif 7.7
Cc1cc(/C=C2\SC(=S)N(Cc3ccco3)C2=O)c(C)n1-c1cccnc1	Myeloid diff MLP active (no result: MIN6 prolif)
C=CCN1C(=O)/C(=c2\sc3nc(=O)c(Cc4ccc(OC)c(OC)c4)nn3c2=O)c2ccccc21	ABCB6 inh MLPCN 11
C=CCn1cc(/C=C2\SC(N3CCOCC3)=NC2=O)c2ccccc21	none
COc1ccc(N2CC(C(=O)Nc3nnc(SCC(=O)NCc4ccco4)s3)CC2=O)cc1 (centres undefined)	Myeloid diff MLP active
O=C(NCc1ccc2c(c1)OCO2)C1CCCN(S(=O)(=O)c2cccc3nonc23)C1 (centres undefined)	none
CCN(c1ccc(NC(=O)COC(=O)c2ccc([N+](=O)[O-])o2)cc1)C(C)C	Cardio protect 61
CCn1c(=O)c2ccccc2n2c(SCC(=O)NCc3cccs3)nnc12	none
COc1ccc2nc(Nc3nc(CSc4nc5ccccc5[nH]4)cc(=O)[nH]3)nc(C)c2c1	Myeloid diff MLP inconclusive, Cardio protect 69.7
COc1ccc2oc(C(=O)Nc3ccc(N4CCOCC4)cc3)c(C)c2c1	Cardio protect 56
COc1ccc(Cc2nnc(N/N=C/c3ccc(O)cc3O)[nH]c2=O)cc1OC	Cardio protect 52
CCOC(=O)C1(CCCc2ccccc2)CCN(S(C)(=O)=O)CC1	none
C=CCN1C(=O)/C(=c2\sc3nc(=O)c(Cc4ccccc4)nn3c2=O)c2ccccc21	none
Cn1c(=O)c2c(nc(SCC(=O)NCc3ccc4c(c3)OCO4)n2Cc2ccccc2)n(C)c1=O	none
OC(CNc1nc(C(F)(F)F)nc2ccccc12)c1ccccc1 (centres undefined)	none
Cc1ccc2nc(NC(=O)C3=NN(c4ccccc4)C(=O)CC3)sc2c1	none
Cc1oc(-c2ccc(Cl)cc2)nc1CN1CCC(C(=O)N2CCc3ccccc3C2)CC1	Myeloid diff MLP active
CCCC(=O)N(c1ccc2oc(=O)sc2c1)S(=O)(=O)c1ccccc1	Cardio protect 56.5
COC(=O)c1cccc(S(=O)(=O)N(Cc2ccco2)Cc2cc3cc(OC)ccc3[nH]c2=O)c1	Cardio protect 78.5
